# Measured values as given in PubChem BioAssay AID763 (NMMLSC, 2007).
# Values without a mark were called inactive. Active and inactive are the calls of the source. How the calls were made is not given here.
# Molecular target: fMet-Leu-Phe receptor (Homo sapiens) (UniProt P21462)
# Assay: FPR1 fluorescent ligand binding inhibitors, SAR follow-up, selectivity assay for FPRL1 ligand SAR project, cell-based, single concentration (AID 763)
# Settings: FPR1-expressing cells, hits give high values; at 5.4 µM unless noted
# fMet-Leu-Phe receptor (Homo sapiens), sequence (P21462 whole entry, looked up): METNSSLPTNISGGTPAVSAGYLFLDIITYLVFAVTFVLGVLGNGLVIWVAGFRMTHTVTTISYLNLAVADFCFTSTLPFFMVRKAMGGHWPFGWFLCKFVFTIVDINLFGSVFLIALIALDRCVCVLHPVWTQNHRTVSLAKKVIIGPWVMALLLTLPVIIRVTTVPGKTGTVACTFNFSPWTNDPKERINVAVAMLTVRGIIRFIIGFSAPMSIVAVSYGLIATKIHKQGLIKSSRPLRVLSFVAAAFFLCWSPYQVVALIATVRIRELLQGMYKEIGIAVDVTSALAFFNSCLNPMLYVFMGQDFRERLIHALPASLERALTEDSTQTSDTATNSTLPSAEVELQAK
row,SMILES,inhibition
1,Cc1ccc(-c2cc(C(F)F)nc(N3CCN(c4cccc(Cl)c4)CC3)n2)cc1,2.7%
2,Clc1cccc(-c2nc(N3CCN(c4ccccc4)CC3)nc3c2COc2ccccc2-3)c1,-0.5% [at 4.9 µM]
3,FC(F)(F)c1cc(-c2cccs2)nc(N2CCN(Cc3ccccc3)CC2)n1,0.4% [at 5.5 µM]
4,COc1ccc(-c2cn3cccnc3n2)cc1NC(=O)c1ccco1,1.3% [at 6.7 µM]
5,O=C(O)C1CC=CCC1C(=O)N1CCN(c2nc(-c3ccccc3Cl)c3cc(Br)ccc3n2)CC1 (stereo not drawn),5.3% [at 4 µM]
6,Clc1cccc(-c2nc(N3CCN(Cc4ccccc4)CC3)nc3c2COc2ccccc2-3)c1,5.3% [at 4.7 µM]
7,O=C(N1CCN(c2nc(-c3ccccc3)c3cc([N+](=O)[O-])ccc3n2)CC1)C(F)(F)F,-1.2% [at 5.2 µM]
8,COc1ccc(-c2cn3cccnc3n2)cc1NC(=O)CCc1ccccc1,6.4% [at 6 µM]
9,CCOCC(=O)Nc1cc(-c2cn3cccnc3n2)ccc1OC,2.3% [at 6.8 µM]
10,COc1ccc(-c2cc(C(F)(F)F)nc(N3CCN(c4ccc(F)cc4)CC3)n2)cc1OC,-1.4% [at 4.8 µM]
11,CC(=O)N1CCN(c2nc(-c3ccccc3)c3cc(Cl)ccc3n2)CC1,2.2% [at 6.1 µM]
12,COc1ccc(C2CC(=O)c3cnc(N4CCN(Cc5ccc6c(c5)OCO6)CC4)nc3C2)cc1 (stereo not drawn),0.4% [at 4.7 µM]
13,Fc1ccc(-c2cc(C(F)(F)F)nc(N3CCN(Cc4ccccc4)CC3)n2)cc1,0% [at 5.3 µM]
14,Fc1ccc(-c2cc(C(F)(F)F)nc(N3CCN(c4ccc(F)cc4)CC3)n2)cc1,-2% [at 5.3 µM]
15,CCOC(=O)N1CCN(c2nc(-c3ccc(Cl)cc3)cc(C(F)(F)F)n2)CC1,-2.8%
16,COc1ccccc1-c1cc(C(F)(F)F)nc(N2CCN(C)CC2)n1,5% [at 6.3 µM]
17,CCC(=O)Nc1cccc(-c2nc3ncccn3c2C)c1,5.6% [at 7.9 µM]

row,SMILES,inhibition
1,C/C=C\C(=O)Nc1cc(-c2cn3cccnc3n2)ccc1OC,4% [at 7.2 µM]
2,Cc1ccc(-c2cc(C(F)F)nc(N3CCN(Cc4ccccc4)CC3)n2)cc1,-7.2% [at 5.6 µM]
3,Clc1cccc(-c2nc(N3CCN(c4ccccn4)CC3)nc3c2COc2ccccc2-3)c1,1.7% [at 4.9 µM]
4,O=C(O)/C=C/C(=O)N1CCN(c2nc(-c3ccccc3)c3ccccc3n2)CC1,2.4% [at 5.7 µM]
5,CCN1CCN(c2nc(-c3cccc(Cl)c3)c3c(n2)-c2ccccc2OC3)CC1,-9.4% [at 5.5 µM]
6,COc1ccc(-c2cc(C(F)(F)F)nc(N3CCN(c4ccccc4)CC3)n2)cc1OC,54.8% [at 5 µM] (active)
7,Fc1ccc(-c2cc(C(F)(F)F)nc(N3CCN(c4ccccc4)CC3)n2)cc1,-1% [at 5.5 µM]
8,COc1ccc(-c2cn3cccnc3n2)cc1NC(=O)c1cc(C)cc(C)c1,-0.5% [at 6 µM]
9,Cc1ccc2nc(N3CCN(C(=O)CC4(CC(=O)O)CCCC4)CC3)nc(-c3ccccc3)c2c1,0.5% [at 4.7 µM]
10,COc1ccc(-c2cn3cccnc3n2)cc1NC(=O)C1CCCC1,6.6% [at 6.6 µM]
11,O=C(O)CCC(=O)N1CCN(c2nc(-c3ccccc3)c3ccccc3n2)CC1,6.1% [at 5.7 µM]
12,COc1ccc(-c2cn3cccnc3n2)cc1NC(=O)c1ccccc1,-4.9% [at 6.5 µM]
13,COc1cccc(C(=O)Nc2cc(-c3cn4cccnc4n3)ccc2OC)c1,1% [at 5.9 µM]
14,O=C(c1ccc(Cl)cc1)N1CCN(c2nc(-c3ccccc3)c3ccccc3n2)CC1,-1.9% [at 5.2 µM]
15,O=C(O)CCCC(=O)N1CCN(c2nc(-c3ccccc3)c3cc(Br)ccc3n2)CC1,-1.2% [at 4.6 µM]
16,COc1ccc(-c2cn3cccnc3n2)cc1NC(=O)COc1ccccc1,5.8% [at 5.9 µM]
